“And” between values parts separate entries of the source, which are not always exact repeats. Identical values can stand only once. Records with an inconclusive call do not appear. The source made the active and inactive calls. How the source made its calls, unless noted: active means hit-call score of the fitted dose curve at least 0.9, where 1 is the maximum; inactive means score below 0.9.
What was measured:
[1] = BSK_4H_Eotaxin3: BioMAP Diversity Plus: 4H Assay for Eotaxin 3 Biomarker Activity (AID 2283000); conditions: primary human endothelial cells (HUVEC); actives raise or lower the signal
Outline: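 Readout is Eotaxin-3 (CCL26) level by ELISA in primary human umbilical vein endothelial cells harvested 24 h after chemical exposure; activity fitted in both directions against DMSO control.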

[2] = biological target: human Peroxisome Proliferator-activated Receptor alpha (PPARa), PPARA (gene 5465) (UniProt Q07869); experiment: ATG_PPARa_TRANS: Attagene TRANS-FACTORIAL HepG2 Assay for human Peroxisome Proliferator-activated Receptor alpha (PPARa) (AID 2283001; active means hit-call score of the fitted dose curve at least 0.9, where 1 is the maximum;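 on AC50: potency for gain of reporter signal over DMSO so agonist or activator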)
Chain of human Peroxisome Proliferator-activated Receptor alpha (PPARa), PPARA (gene 5465) (Q07869 whole entry, looked up): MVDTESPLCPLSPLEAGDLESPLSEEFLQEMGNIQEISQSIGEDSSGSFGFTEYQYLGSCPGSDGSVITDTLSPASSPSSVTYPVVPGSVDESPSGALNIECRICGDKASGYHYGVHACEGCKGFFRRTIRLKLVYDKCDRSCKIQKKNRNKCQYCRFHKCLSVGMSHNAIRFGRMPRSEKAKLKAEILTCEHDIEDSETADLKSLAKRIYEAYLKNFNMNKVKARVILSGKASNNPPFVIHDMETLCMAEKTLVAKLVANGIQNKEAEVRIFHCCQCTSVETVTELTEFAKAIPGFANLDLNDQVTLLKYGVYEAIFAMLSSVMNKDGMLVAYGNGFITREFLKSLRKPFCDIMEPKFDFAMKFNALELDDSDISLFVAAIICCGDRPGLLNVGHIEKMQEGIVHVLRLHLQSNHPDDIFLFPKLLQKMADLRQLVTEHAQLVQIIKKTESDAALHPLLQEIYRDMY
Outline: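 HepG2, transient MRTU transfection, 24 h treatment. RT-PCR → FAM labelling → capillary electrophoresis. Fit vs DMSO, positive direction.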

[3] = biological target: human Peroxisome Proliferator-activated Receptor delta (PPARd), PPARD (gene 5467) (UniProt Q03181); experiment: ATG_PPARd_TRANS: Attagene TRANS-FACTORIAL HepG2 Assay for human Peroxisome Proliferator-activated Receptor delta (PPARd) (AID 2283002; active means hit-call score of the fitted dose curve at least 0.9, where 1 is the maximum)
Chain of human Peroxisome Proliferator-activated Receptor delta (PPARd), PPARD (gene 5467) (Q03181 whole entry, looked up, the tested form may be a part): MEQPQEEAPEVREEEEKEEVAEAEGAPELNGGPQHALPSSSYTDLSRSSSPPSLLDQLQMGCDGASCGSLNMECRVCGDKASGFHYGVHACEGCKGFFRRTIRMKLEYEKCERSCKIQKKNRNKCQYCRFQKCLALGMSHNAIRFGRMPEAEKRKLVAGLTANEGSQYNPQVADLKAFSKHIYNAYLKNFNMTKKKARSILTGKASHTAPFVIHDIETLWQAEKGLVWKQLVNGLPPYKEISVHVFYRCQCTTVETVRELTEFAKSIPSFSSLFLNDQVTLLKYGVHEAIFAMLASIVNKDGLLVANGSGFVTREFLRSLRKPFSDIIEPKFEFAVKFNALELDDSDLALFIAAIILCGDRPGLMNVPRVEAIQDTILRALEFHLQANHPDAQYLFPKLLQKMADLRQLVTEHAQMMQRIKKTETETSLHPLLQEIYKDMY
Outline: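 HepG2 cells transiently transfected with GAL4-UAS multiplexed reporter units driven by exogenous chimeric NR-GAL4 proteins; 24 h compound exposure. Reporter mRNA measured by RT-PCR, 6-FAM primer extension, HpaI digestion and capillary electrophoresis; gain of signal fitted relative to DMSO.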

[4] = read-out: Intercellular Adhesion Molecule 1 (ICAM1), ICAM1 (gene 3383); experiment: BSK_3C_ICAM1: BioMAP Diversity Plus: 3C Assay for Intercellular Adhesion Molecule 1 (ICAM1) Biomarker Activity (AID 2283003); conditions: primary human endothelial cells (HUVEC); actives raise or lower the signal
Outline: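 Chemicals are dosed onto primary human umbilical vein endothelium (3C system). After 24 h, ICAM-1 is measured by ELISA, and responses are fitted bidirectionally relative to DMSO.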

[5] = biological target: human Retinoic Acid Receptor beta (RARb), RARB (gene 5915) (UniProt P10826); experiment: ATG_RARb_TRANS: Attagene TRANS-FACTORIAL HepG2 Assay for human Retinoic Acid Receptor beta (AID 2283004; active means hit-call score of the fitted dose curve at least 0.9, where 1 is the maximum)
Chain of human Retinoic Acid Receptor beta (RARb), RARB (gene 5915) (P10826 whole entry, looked up, the tested form may be a part): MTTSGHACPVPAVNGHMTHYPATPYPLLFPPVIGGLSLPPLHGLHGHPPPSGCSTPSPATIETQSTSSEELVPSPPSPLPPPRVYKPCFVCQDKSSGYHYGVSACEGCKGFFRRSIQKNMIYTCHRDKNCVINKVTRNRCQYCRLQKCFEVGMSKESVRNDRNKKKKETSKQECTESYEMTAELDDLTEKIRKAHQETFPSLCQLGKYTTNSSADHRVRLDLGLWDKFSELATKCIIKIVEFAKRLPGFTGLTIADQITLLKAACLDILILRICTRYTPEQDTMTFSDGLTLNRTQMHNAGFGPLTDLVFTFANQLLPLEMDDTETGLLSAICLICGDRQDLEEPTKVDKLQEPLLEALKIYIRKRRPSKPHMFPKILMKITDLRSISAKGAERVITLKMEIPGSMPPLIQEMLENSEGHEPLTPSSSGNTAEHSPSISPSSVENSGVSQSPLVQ
Outline: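 Readout is reporter mRNA induction: RNA reverse-transcribed, PCR-amplified, FAM-labelled, HpaI-cut and resolved by capillary electrophoresis. Transiently transfected HepG2 cells carrying exogenous NR–Gal4 chimeras were dosed for 24 h; activity fitted upward relative to DMSO.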

[6] = biological target: Retinoic acid receptor alpha (Homo sapiens) (UniProt P10276); experiment: ATG_RARa_TRANS: Attagene TRANS-FACTORIAL HepG2 Assay for human Retinoic Acid Receptor alpha (RARa) (AID 2283005; active means hit-call score of the fitted dose curve at least 0.9, where 1 is the maximum)
Chain of Retinoic acid receptor alpha (Homo sapiens) (P10276 whole entry, looked up, the tested form may be a part): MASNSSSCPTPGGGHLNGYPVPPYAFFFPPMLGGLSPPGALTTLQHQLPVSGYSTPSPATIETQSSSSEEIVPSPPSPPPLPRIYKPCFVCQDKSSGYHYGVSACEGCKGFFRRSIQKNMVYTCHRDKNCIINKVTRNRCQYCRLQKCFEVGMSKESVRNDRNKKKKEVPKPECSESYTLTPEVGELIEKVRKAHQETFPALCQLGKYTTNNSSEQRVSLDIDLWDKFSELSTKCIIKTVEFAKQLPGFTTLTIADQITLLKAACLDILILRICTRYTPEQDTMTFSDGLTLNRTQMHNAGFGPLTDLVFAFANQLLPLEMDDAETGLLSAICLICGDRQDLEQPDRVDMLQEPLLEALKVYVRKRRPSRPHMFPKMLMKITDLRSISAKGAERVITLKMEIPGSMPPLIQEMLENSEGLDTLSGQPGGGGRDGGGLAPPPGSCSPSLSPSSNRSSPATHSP
Outline: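 HepG2 transiently transfected with multiplex GAL4-UAS reporter units including a human RARa–GAL4 chimera; 24 h compound exposure. Reporter mRNA quantified by RT-PCR, 6-FAM labeling and capillary electrophoresis; gain of signal versus DMSO.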

[7] = BSK_3C_Proliferation: Cell Proliferation Assessment in the BioMAP Diversity Plus: 3C Assay (AID 2283006); conditions: primary human endothelial cells (HUVEC);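 on AC50: potency may reflect either rise or fall in cell number versus DMSO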
Outline: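 Cells (human umbilical vein endothelial, sub-confluent) receive test chemical; after 48 h they are fixed in 10% trichloroacetic acid, stained with 0.1% SRB and read at 560 nm. Activity is referenced to DMSO, fitting increases and decreases.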

[8] = biological target: Peroxisome proliferator-activated receptor gamma (Homo sapiens) (UniProt P37231); experiment: ATG_PPARg_TRANS: Attagene TRANS-FACTORIAL HepG2 Assay for human Peroxisome Proliferator-activated Receptor-gamma (PPARg) (AID 2283007; active means hit-call score of the fitted dose curve at least 0.9, where 1 is the maximum)
Chain of Peroxisome proliferator-activated receptor gamma (Homo sapiens) (P37231 whole entry, looked up, the tested form may be a part): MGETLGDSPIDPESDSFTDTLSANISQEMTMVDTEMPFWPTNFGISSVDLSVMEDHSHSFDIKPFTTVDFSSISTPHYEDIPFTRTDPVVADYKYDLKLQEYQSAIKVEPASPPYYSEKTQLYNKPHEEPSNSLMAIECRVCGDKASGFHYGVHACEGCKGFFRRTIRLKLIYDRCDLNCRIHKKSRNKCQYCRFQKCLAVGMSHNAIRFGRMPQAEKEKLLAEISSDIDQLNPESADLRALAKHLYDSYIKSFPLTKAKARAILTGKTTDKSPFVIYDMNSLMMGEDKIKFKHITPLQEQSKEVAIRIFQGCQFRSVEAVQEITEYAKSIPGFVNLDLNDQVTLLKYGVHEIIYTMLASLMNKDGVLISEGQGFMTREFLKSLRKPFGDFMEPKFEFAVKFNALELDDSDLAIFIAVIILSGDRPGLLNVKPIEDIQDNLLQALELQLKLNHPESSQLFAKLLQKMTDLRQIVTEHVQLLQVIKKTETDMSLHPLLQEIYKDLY
Outline: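 After 24 h of chemical exposure, transfected HepG2 cells carrying PPARγ-Gal4 chimera reporter constructs are lysed for RNA. Reporter transcripts are measured by RT-PCR and capillary electrophoresis with fluorescent labelling, and gain of signal is fitted versus DMSO.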

[9] = biological target: Nuclear receptor subfamily 1 group I member 2 (Homo sapiens) (UniProt O75469); experiment: ATG_PXR_TRANS: Attagene TRANS-FACTORIAL HepG2 Assay for human Pregnane X Receptor (PXR) (AID 2283008; active means hit-call score of the fitted dose curve at least 0.9, where 1 is the maximum)
Chain of Nuclear receptor subfamily 1 group I member 2 (Homo sapiens) (O75469 whole entry, looked up, the tested form may be a part): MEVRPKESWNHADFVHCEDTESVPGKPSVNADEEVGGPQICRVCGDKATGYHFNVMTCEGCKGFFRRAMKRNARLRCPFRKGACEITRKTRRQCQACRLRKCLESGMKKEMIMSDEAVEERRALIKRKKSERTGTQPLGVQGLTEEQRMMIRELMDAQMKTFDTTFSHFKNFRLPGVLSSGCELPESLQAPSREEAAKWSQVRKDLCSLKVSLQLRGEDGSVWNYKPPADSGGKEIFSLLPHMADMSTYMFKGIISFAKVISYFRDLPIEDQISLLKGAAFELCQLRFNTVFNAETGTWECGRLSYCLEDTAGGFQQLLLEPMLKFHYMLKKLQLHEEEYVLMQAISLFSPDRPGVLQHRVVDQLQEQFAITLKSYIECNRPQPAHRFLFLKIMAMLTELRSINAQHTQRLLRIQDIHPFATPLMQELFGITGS
Outline: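 Transactivation by exogenous PXR–GAL4 fusion measured as reporter transcript induction after 24 h compound treatment of transfected human HepG2 cells. Read-out via RT-PCR and capillary electrophoresis of labelled fragments, fitted upward relative to DMSO.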

[10] = biological target: human Retinoic Acid Receptor gamma (RARg), RARG (gene 5916) (UniProt P13631); experiment: ATG_RARg_TRANS: Attagene TRANS-FACTORIAL HepG2 Assay for human Retinoic Acid Receptor gamma (RARg) (AID 2283009; active means hit-call score of the fitted dose curve at least 0.9, where 1 is the maximum)
Chain of human Retinoic Acid Receptor gamma (RARg), RARG (gene 5916) (P13631 whole entry, looked up, the tested form may be a part): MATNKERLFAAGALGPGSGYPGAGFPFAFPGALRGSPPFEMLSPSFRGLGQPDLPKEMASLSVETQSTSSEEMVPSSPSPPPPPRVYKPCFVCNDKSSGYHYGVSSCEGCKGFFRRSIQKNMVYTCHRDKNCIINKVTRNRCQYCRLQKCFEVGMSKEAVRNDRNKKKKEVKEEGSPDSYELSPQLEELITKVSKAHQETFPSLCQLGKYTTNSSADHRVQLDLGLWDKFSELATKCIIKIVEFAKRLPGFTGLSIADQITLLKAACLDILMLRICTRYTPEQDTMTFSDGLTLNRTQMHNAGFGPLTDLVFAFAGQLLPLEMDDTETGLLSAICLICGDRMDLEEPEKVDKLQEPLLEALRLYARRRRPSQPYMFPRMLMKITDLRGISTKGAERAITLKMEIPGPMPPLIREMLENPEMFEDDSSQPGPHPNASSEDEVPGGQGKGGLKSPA
Outline: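 TRANS format measured activity of exogenous NR-GAL4 fusion (RARg) in transfected HepG2 liver cells after 24 h dosing. Induced reporter RNA was detected by RT-PCR/capillary electrophoresis fluorescence, analysed in the positive direction against DMSO.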

[11] = biological target: human RAR-related Orphan Receptor beta (RORb), RORB (gene 6096) (UniProt Q92753); experiment: ATG_RORb_TRANS: Attagene TRANS-FACTORIAL HepG2 Assay for human RAR-related Orphan Receptor beta (RORb) (AID 2283010; active means hit-call score of the fitted dose curve at least 0.9, where 1 is the maximum)
Outline: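 Transfect HepG2 with multiple GAL4-UAS reporter transcription units; dose chemicals for 24 h; isolate RNA, reverse-transcribe and PCR-amplify reporter sequences; label, digest and resolve fragments by capillary electrophoresis; fit increases relative to DMSO.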

[12] = biological target: Retinoic acid receptor RXR-alpha (Homo sapiens) (UniProt P19793); experiment: ATG_RXRa_TRANS: Attagene TRANS-FACTORIAL HepG2 Assay for human Retinoid X Receptor alpha (RXRa) (AID 2283012; active means hit-call score of the fitted dose curve at least 0.9, where 1 is the maximum)
Chain of Retinoic acid receptor RXR-alpha (Homo sapiens) (P19793 whole entry, looked up, the tested form may be a part): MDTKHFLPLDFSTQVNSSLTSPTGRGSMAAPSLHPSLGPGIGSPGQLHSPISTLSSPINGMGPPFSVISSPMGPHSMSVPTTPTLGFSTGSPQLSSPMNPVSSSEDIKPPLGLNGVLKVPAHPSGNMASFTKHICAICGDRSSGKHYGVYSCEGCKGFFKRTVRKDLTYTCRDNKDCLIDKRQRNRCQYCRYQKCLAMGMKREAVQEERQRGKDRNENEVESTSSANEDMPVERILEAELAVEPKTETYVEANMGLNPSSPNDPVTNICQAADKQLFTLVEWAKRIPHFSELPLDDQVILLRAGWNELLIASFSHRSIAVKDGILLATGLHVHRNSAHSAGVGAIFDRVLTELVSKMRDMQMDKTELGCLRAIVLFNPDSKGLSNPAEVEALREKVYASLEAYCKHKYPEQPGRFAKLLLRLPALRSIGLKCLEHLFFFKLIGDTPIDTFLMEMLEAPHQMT
Outline: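 Measures exogenous chimeric NR-GAL4 activity in transfected HepG2 liver cells after 24 h of dosing. Induced reporter mRNA was detected by RT-PCR with capillary electrophoresis, and gain of signal was analysed against DMSO.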

[13] = biological target: human Retinoid X Receptor beta (RXRb), RXRB (gene 6257) (UniProt P28702); experiment: ATG_RXRb_TRANS: Attagene TRANS-FACTORIAL HepG2 Assay for human Retinoid X Receptor beta (RXRb) (AID 2283013; active means hit-call score of the fitted dose curve at least 0.9, where 1 is the maximum)
Outline: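 Chimeric receptor-Gal4 activity was assessed in transiently transfected human HepG2 cells after 24 h exposure. Transcripts from GAL4-UAS reporters were quantified by fluorescent RT-PCR and capillary electrophoresis, with DMSO as negative control and baseline.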

[14] = read-out: E-selectin (Homo sapiens) (UniProt P16581); experiment: BSK_3C_Eselectin: BioMAP Diversity Plus: 3C Assay for Eselectin Biomarker Activity (AID 2283015); conditions: primary human endothelial cells (HUVEC); actives raise or lower the signal
Outline: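 HUVEC, 3C stimulation; compound exposure 24 h; E-selectin by ELISA; gain- or loss-of-signal fitted bidirectionally vs DMSO baseline.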

[15] = read-out: Interleukin-1 alpha (IL1a), IL1A (gene 3552); experiment: BSK_BE3C_IL1a: BioMAP Diversity Plus: BE3C Assay for Interleukin-1 alpha (IL1a) Biomarker Activity (AID 2283016); conditions: primary human bronchial epithelial cells; actives raise or lower the signal
Outline: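 Signal from IL-1a ELISA, taken 24 h after chemical dosing of human bronchial epithelial cells, is compared with DMSO as baseline using bidirectional curve fitting.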

[16] = read-out: Monocyte Chemoattractant Protein-1 (MCP1), CCL2 (gene 6347); experiment: BSK_3C_MCP1: BioMAP Diversity Plus: 3C Assay for Monocyte Chemoattractant Protein-1 (MCP1) Biomarker Activity (AID 2283017); conditions: primary human endothelial cells (HUVEC); actives raise or lower the signal
Outline: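 HUVEC, 3C system; 24 h chemical exposure; MCP-1 by ELISA; bidirectional curve fit vs DMSO baseline.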

[17] = read-out: Monocyte Chemoattractant Protein-1 (MCP1), CCL2 (gene 6347); experiment: BSK_4H_MCP1: BioMAP Diversity Plus: 4H Assay for Monocyte Chemoattractant Protein-1 (MCP1) Biomarker Activity (AID 2283018); conditions: primary human endothelial cells (HUVEC); actives raise or lower the signal
Outline: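 Endothelial cells from umbilical vein were treated with test chemical, then after 24 h MCP-1 levels were quantified by ELISA; endpoint values came from bidirectional fitting with DMSO as baseline of activity.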

[18] = read-out: Human Leukocyte Antigen - DR isotype (HLADR), HLA-DRA (gene 3122); experiment: BSK_3C_HLADR: BioMAP Diversity Plus: 3C Assay for Human Leukocyte Antigen - DR isotype (HLADR) Biomarker Activity (AID 2283019); conditions: primary human endothelial cells (HUVEC); actives raise or lower the signal
Outline: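 HUVEC, 3C stimulation, 24 h post-dose; HLA-DR by ELISA; bidirectional curve fit vs DMSO baseline; gain or loss of signal scored.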

[19] = biological target: human RAR-related Orphan Receptor gamma (RORg), RORC (gene 6097) (UniProt P51449); experiment: ATG_RORg_TRANS: Attagene TRANS-FACTORIAL HepG2 Assay for human RAR-related Orphan Receptor gamma (RORg) (AID 2283011; active means hit-call score of the fitted dose curve at least 0.9, where 1 is the maximum)
Chain of human RAR-related Orphan Receptor gamma (RORg), RORC (gene 6097) (P51449 whole entry, looked up, the tested form may be a part): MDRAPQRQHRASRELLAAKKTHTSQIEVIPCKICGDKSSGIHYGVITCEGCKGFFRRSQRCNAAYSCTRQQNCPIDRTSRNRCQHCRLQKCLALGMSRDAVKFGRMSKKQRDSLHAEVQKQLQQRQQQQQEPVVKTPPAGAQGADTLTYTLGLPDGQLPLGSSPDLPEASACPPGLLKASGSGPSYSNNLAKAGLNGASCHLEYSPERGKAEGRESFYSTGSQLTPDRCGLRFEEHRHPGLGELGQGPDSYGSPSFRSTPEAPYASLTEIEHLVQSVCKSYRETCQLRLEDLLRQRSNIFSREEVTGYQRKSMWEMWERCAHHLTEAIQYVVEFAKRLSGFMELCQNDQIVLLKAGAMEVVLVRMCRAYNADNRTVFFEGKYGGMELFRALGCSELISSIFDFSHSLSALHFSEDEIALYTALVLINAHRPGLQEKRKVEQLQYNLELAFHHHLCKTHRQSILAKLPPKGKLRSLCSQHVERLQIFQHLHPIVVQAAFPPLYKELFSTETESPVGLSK
Outline: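 Transient MRTU transfection of HepG2 (TRANS format, exogenous NR-Gal4 chimera). 24 h dosing. Total RNA → oligo(dT) RT → PCR → 6-FAM labelling → HpaI cut → CE. Gain vs DMSO.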

[20] = biological target: human Thyroid Receptor alpha (THRa1), THRA (gene 7067) (UniProt P10827); experiment: ATG_THRa1_TRANS: Attagene TRANS-FACTORIAL HepG2 Assay for human Thyroid Receptor alpha (THRa1) (AID 2283014; active means hit-call score of the fitted dose curve at least 0.9, where 1 is the maximum)
Outline: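 Transient HepG2 transfection, NR-Gal4 chimera driving GAL4-UAS reporters; 24 h compound exposure; total RNA, oligo(dT) RT, PCR, fluorescent primer extension, capillary electrophoresis. Upward direction vs DMSO control.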

Measured: AC50

Chain of E-selectin (Homo sapiens) (P16581 whole entry, looked up): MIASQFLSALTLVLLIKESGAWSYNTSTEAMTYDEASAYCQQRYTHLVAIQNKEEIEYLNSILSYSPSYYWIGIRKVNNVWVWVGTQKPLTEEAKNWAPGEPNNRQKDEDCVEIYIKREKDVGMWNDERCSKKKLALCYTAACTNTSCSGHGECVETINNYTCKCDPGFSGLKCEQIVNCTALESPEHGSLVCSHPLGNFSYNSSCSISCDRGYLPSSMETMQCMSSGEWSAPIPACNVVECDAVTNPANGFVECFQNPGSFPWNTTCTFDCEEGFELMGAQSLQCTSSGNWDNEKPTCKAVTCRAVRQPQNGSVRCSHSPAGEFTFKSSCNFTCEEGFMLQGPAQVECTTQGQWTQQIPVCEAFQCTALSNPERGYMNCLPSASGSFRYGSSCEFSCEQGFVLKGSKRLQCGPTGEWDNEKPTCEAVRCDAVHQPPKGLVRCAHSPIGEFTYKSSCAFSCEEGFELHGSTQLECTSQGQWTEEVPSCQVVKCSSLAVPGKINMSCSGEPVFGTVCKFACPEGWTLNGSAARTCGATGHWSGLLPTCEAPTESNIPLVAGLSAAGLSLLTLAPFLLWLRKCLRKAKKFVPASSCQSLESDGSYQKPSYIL

CNS(=O)(=O)C(F)(F)C(F)(F)C(F)(F)C(F)(F)C(F)(F)C(F)(F)C(F)(F)C(F)(F)F
active: [7] 30 µM and 23.8 µM | [18] 6.3 µM and 8.04 µM
not listed: [19] | [20]
inactive: all other assays above

Brc1nc2ccccc2s1
inactive: [1] | [2] | [3] | [4] | [7] | [12] | [14] | [15] | [17] | [18]

C[Si](Cl)(Cl)CCC(F)(F)C(F)(F)C(F)(F)C(F)(F)C(F)(F)C(F)(F)F
not listed: [8] | [9] | [10] | [11] | [13] | [16] | [20]
inactive: all other assays above

O=C1c2c(O)ccc(Nc3ccc(CCO)cc3)c2C(=O)c2c([N+](=O)[O-])ccc(O)c21
active: [1] 9.19 µM | [4] 20 µM | [7] 20 µM | [8] 13 µM | [9] 6.55 µM | [20] 30 µM | [14] 4.35 µM | [17] 30.4 µM | [18] 10.6 µM
not listed: [11] | [13]
inactive: all other assays above

CCOC(C=C(C)CCC=C(C)C)OCC
inactive: [2] | [3]
active: [1] 29.3 µM | [4] 34.5 µM | [7] 28.1 µM | [8] 15.3 µM | [9] 26.5 µM | [14] 32.8 µM | [15] 3.97 µM | [17] 30.4 µM | [18] 35.4 µM

O=C(c1ccccc1)c1ccc(O)cc1O
active: [8] 42.5 µM | [13] 35 µM
not listed: [3] | [6] | [12] | [20]
inactive: all other assays above

O=C(O)C(F)(F)C(F)(F)C(F)(F)OC(F)(C(F)(F)F)C(F)(F)F
active: [2] 24.6 µM
not listed: [5] | [6] | [8] | [11] | [13] | [20]
inactive: all other assays above
